Shown are actives, neighbours in structure and some others; about 1.7% of the full set was active somewhere.
Fam108B inh: mouse Fam108B serine hydrolase inhibitors, primary screen, counter-screen for RBBP9 inhibitor project, biochemical, fluorescence polarization | recombinant Fam108B, FP-Rh probe fluorescence polarization | inhibition, % at 9.51 µM | actives 0.33% (n = 300,000);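 active = inhibition above the screen mean inhibition plus 3 SD, computed separately per campaign, cut at about 18% in these data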;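 also: inhibitors lower polarization as less probe binds the enzyme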
LYPLA2 counter: LYPLA2 inhibitors, primary screen, counter-screen for PME1 inhibitor project, biochemical, fluorescence polarization, FP-Rh probe ABPP. AID 2177, 2009. Acyl-protein thioesterase 2 (Homo sapiens), O95372. recombinant LYPLA2. inhibition, % at 5.9 µM. actives 0.38% (n = 320,000);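 active = inhibition above the screen-wide mean plus 3 SD, limit set per campaign, cut at about 26% in these data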
PAD4 FP inh: human PAD4 inhibitors, primary screen, biochemical, fluorescence polarization, 1536-well format. Protein-arginine deiminase type-4 (Homo sapiens), Q9UM07. recombinant PAD4, RCA probe fluorescence polarization. inhibition, % at 6.36 µM. actives 0.41% (n = 330,000);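 active = percent inhibition above a cutoff equal to the mean of all tested compounds plus 3 SD, cut at about 15% in these data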
Target sequence (Q9UM07 whole entry, looked up): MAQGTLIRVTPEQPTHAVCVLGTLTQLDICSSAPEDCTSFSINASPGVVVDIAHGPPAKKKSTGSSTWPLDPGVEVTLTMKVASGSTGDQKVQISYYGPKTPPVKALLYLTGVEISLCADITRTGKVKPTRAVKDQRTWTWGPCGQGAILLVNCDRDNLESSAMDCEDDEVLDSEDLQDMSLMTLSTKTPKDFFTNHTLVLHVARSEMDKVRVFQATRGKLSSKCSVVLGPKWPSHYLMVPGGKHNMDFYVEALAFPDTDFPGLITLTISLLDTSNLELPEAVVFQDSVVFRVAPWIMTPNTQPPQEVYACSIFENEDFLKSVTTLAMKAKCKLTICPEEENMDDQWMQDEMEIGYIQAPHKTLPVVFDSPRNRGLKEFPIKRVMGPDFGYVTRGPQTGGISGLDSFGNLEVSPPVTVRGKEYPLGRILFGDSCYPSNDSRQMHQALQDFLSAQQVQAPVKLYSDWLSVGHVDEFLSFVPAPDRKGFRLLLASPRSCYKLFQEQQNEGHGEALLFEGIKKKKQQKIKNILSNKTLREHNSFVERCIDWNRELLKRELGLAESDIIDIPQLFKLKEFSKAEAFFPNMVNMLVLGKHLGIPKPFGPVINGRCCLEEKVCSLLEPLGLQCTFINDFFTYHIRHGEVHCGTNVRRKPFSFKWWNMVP
PME-1 inh: PME-1 inhibitors via competitive probe labeling, primary screen, biochemical, fluorescence polarization, FP-Rh probe, HTS; recombinant PME-1; Protein phosphatase methylesterase 1 (Homo sapiens), Q9Y570; actives 0.53% (n = 320,000); inhibition, % at 5.9 µM;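 active = inhibition above the campaign mean of all compounds plus 3 SD, cut at about 26% in these data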;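 also: competitive labeling of PME-1 active site by serine hydrolase directed probe; inhibitors block probe labeling so polarization falls and inhibition rises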
GSTO1 counter: inhibitors of recombinant GSTO1, primary screen, counter-screen for RBBP9 inhibitor project, biochemical, fluorescence polarization; inhibition, % at 5.96 µM; AID 1974, 2009; activity-based probe fluorescence polarization; actives 1.1% (n = 300,000);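 active = inhibition above the campaign mean inhibition plus 3 SD, cut at about 35% in these data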
LYPLA1 inh: LYPLA1 inhibitors, primary screen, counter-screen for PME1 inhibitor project, biochemical, fluorescence polarization, FP-Rh probe ABPP; actives 0.16% (n = 320,000); inhibition, % at 5.9 µM; recombinant LYPLA1;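 active = inhibition above the mean of all tested compounds plus 3 SD, set per campaign, cut at about 14% in these data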;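 also: inhibitors block serine hydrolase probe labeling of LYPLA1 so polarization falls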
GSTO1 inh conf: GSTO1 inhibitor hit confirmation, counter-screen for RBBP9 inhibitor project, biochemical, fluorescence polarization, triplicate; shares compounds with GSTO1 counter; recombinant GSTO1, probe fluorescence polarization; inhibition, % at 5.96 µM; actives 54% (n = 2,400); AID 2176, 2009;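 active = inhibition above the primary screen's cutoff, its mean inhibition plus 3 SD, cut at about 35% in these data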;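 also: loss of polarization as inhibitors block binding of rhodamine sulfonate ester activity probe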
LYPLA1 conf: LYPLA1 inhibitors, retest, confirmation, counter-screen for PME1 inhibitor project, biochemical, fluorescence polarization, FP-Rh probe ABPP | shares compounds with LYPLA1 inh | recombinant LYPLA1 | inhibition, % at 5.9 µM | actives 69% (n = 480) | AID 2233, 2010;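 active = mean inhibition across replicates above the hit cutoff set in the primary screen, cut at about 15% in these data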;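 also: loss of FP-Rh probe labeling of LYPLA1 seen as lower polarization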
LYPLA2 confirm: LYPLA2 inhibitors, retest, confirmation, counter-screen for PME1 inhibitor project, biochemical, fluorescence polarization, FP-Rh probe ABPP; shares compounds with LYPLA2 counter; recombinant LYPLA2; inhibition, % at 5.9 µM; actives 72% (n = 1,100);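 active = mean inhibition across replicates above the hit cutoff set in the primary screen, cut at about 26% in these data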;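 also: blocked labeling of the enzyme by serine hydrolase FP-Rh probe lowers polarization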
PAD4 FP conf: human PAD4 inhibitors, confirmation, biochemical, fluorescence polarization; shares compounds with PAD4 FP inh; recombinant PAD4, RCA probe fluorescence polarization; inhibition, % at 6.36 µM; actives 28% (n = 1,200); AID 488796, 2010;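 active = mean inhibition across replicates above the hit cutoff set by the earlier primary screen, cut at about 15% in these data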;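 also: inhibitors block active-site labeling by the probe so polarization falls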
A number is an active result; n = inactive; x = no result given.

SMILES | Fam108B inh | LYPLA2 counter | PAD4 FP inh | PME-1 inh | GSTO1 counter | LYPLA1 inh | GSTO1 inh conf | PAD4 FP conf | others
O=[N+]([O-])c1cc2c(cc1CNCCc1ccc3c(c1)OCO3)OCO2 | n | n | n | n | n | n | x | x
COP(=O)(OC)C(O)C(Cl)(Cl)Cl (stereo not drawn) | n | n | n | n | 44.2 | n | n | x
COCCCn1c(N)c(C(=O)NCc2ccco2)c2nc3ccccc3nc21 | n | n | n | n | 75.9 | n | n | x
C[C@]12C[C@H](O)[C@@H](O)CC1=CCC1C2CC[C@@]2(C)C1CC[C@@H]2O (stereo partly drawn) | x | x | n | x | x | x | x | x
CCOc1cccc(=NC2CCCCC2)c2c(C)n(C)c(C)c12 | n | n | n | n | n | n | x | x
O=[N+]([O-])c1ccc(N2CCCCCC2)c2nonc12 | n | n | n | n | n | 16 | x | x | LYPLA1 conf=24
CCOC(=O)C1(CCOc2ccccc2)CCN(Cc2ccc(C)s2)CC1 | n | n | n | n | n | n | x | x
Cn1ncnc2c(=O)n(C)c(=O)nc1-2 | 78 | 96 | 68 | 44 | 94 | 77 | 92 | 66 | LYPLA1 conf=88;LYPLA2 confirm=96
COP(=S)(OC)SCN1C(=O)c2ccccc2C1=O | n | n | n | n | 38 | n | 60 | x
CC(C)(C)OC(=O)c1c(N)n(Cc2ccco2)c2nc3ccccc3nc12 | n | n | 18.6 | n | 56.4 | n | n | x
O=C(NC1(C(F)(F)F)Oc2ccccc2O1)N1CCC2(CC1)OCCO2 | n | n | n | n | 42.0 | n | n | x
CC1CCSP(=O)(Oc2ccccc2)O1 (stereo not drawn) | n | n | n | n | n | n | x | x
CCN1CCN(Cc2cc3c(cc2[N+](=O)[O-])OCO3)CC1 | n | n | n | n | 37.9 | n | n | x
CCCN1CCc2cc(O)cc3c2[C@H]1Cc1ccc(O)c(O)c1-3 | n | n | 18 | n | 89 | n | n | n
CC(=O)OC1C=CC2[C@H]3Cc4ccc(O)c5c4[C@@]2(CCN3C)C1O5 (stereo partly drawn) | x | x | n | x | x | x | x | x
CCOc1ccc(Cc2c(O)[nH]c(=O)[nH]c2=O)cc1 | n | n | n | n | n | n | x | x
O=C(COc1ccccc1)N1CCN(C/C=C/c2ccccc2)CC1 | n | n | n | n | n | n | x | x
O=C1NC(=O)N(c2cccc(Br)c2)C(=O)/C1=C/c1ccsc1 | n | n | n | n | n | n | x | x
Oc1cccc2nc3ccccc3nc12 | n | n | n | n | 70.3 | n | n | x
O=c1[nH]c(=S)n(C2CCCCC2)c(O)c1/C=N/N1CCOCC1 | n | n | n | n | n | n | x | x
Cc1oc(-c2ccccc2Cl)nc1CN1C(=O)CN=C(c2ccccc2)c2ccccc21 | n | n | n | n | n | n | x | x
CCOC(=O)c1c(N)n(CCN2CCCCC2)c2nc3ccccc3nc12 | n | n | n | n | n | n | x | x
CC(C)Oc1ccc(Cc2c(O)[nH]c(=O)[nH]c2=O)cc1 | n | n | n | n | 40.1 | n | n | x
